Among the data in PubChem BioAssay (NCATS) are Potency values, retold here.

Results filed as inconclusive are left out. Entries that show only a call come without a potency. Activity calls are given as the source filed them. The call rests on the fitted dose curve; in most records, active means well fitted curve in the direction sought with a large enough effect; inconclusive means small, poorly fitted or top-dose-only effect, or another doubt; inactive means no such curve, though single readings can be large; an effect the other way counts as inactive or inconclusive. Peptide text beside a SMILES is read from it.

A short description of experiment [1]: qHTS assay to identify small molecule inhibitors of chordoma cells - UCH-1 (AID 1259355). Further: nearly all actives have a fitted effect of over 55% in size. Further: potency means the concentration at half of the fitted maximal effect; series mostly up to about 46 µM. The procedure, abridged: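 Cells (800/well) were seeded and left overnight at 37 C, 5% CO2, then treated with drugs at 15 concentrations plus a combination mix of auranofin, camptothecin, doxorubicin, rubitecan and topotecan. Viability after 48hr was read by CellTiter-Glo luminescence.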
On the technique in general: Quantitative high-throughput screening tests each substance at several concentrations.

A short description of experiment [2]: qHTS assay to identify small molecule inhibitors of chordoma cells - UCH-2 (AID 1259356). Further: series mostly up to about 46 µM.

Regarding `Nc1ncnc2c1ncn2[C@@H]1O[C@H](COP(=O)(O)OP(=O)(O)OP(=O)(O)O)[C@@H](O)[C@H]1O`, the Potency result in experiment [1] and in experiment [2] was “inactive” each time.

For the compound `CC1(C)S[C@@H]2[C@H](NC(=O)C(N)c3ccccc3)C(=O)N2[C@H]1C(=O)OC1OC(=O)c2ccccc21` (some centres not stated), the Potency entry in experiment [1] and in experiment [2] was “inactive” each time.

Consider `CCCCCCOc1ccc(C(=N)N(CCCC)CCCC)c2ccccc12`, for which, in experiment [1], the Potency result was “inactive”.

In the case of `CC(C)(C)C1(O)CCN2CC3c4ccccc4CCc4cccc(c43)C2C1` (configuration not stated), the Potency entry in experiment [1] and in experiment [2] was “inactive” in each case.

As for `CN1C(=O)CN2CCc3ccccc3C2c2cc(Cl)ccc21` (configuration not stated), the Potency result in experiment [1] and in experiment [2] was “inactive” in each case.

Turning to `CCOC(=O)C1=CC2(CC)CCCN3CCc4c(n1c1ccccc41)C32` (configuration not stated), the Potency entry in experiment [1] was “inactive”.

On to `CC(NNC(=O)c1ccccc1)c1ccccc1` (configuration not stated), for which the Potency result in experiment [1] and in experiment [2] was “inactive” each time.

On to `CC(=O)N[C@@H](CC(=O)O)C(=O)N[C@@H](CCC(=O)O)C(=O)O` (Ac-Asp-Glu-OH), for which the Potency result in experiment [1] is “inactive”.

As for `CC1(C)S[C@@H]2[C@H](NC(=O)C(C(=O)O)c3ccsc3)C(=O)N2[C@H]1C(=O)O` (some centres not stated), the Potency entry in experiment [1] and in experiment [2] was “inactive” each time.

With `O=C(O)CN(CCN(CC(=O)O)CC(=O)O)CC(=O)O`, the Potency entry in experiment [1] and in experiment [2] was “inactive” each time.

Regarding `O=S(=O)(O)c1cc(O)c2c(N=Nc3ccc(Nc4ccccc4)c4c(S(=O)(=O)O)cccc34)cc(S(=O)(=O)O)cc2c1`, the Potency in experiment [1] is 15.8 µM (active).

As for `COCC(=O)Nc1cc(Sc2ccccc2)ccc1N=C(NC(=O)OC)NC(=O)OC`, the Potency result in experiment [1] and in experiment [2] was “inactive” in each case.

`CO[C@@H]1[C@@H](O[C@@H]2O[C@H](C)[C@@H](O[C@H]3C[C@@](C)(O)[C@@H](O)[C@H](C)O3)[C@H](N(C)C)[C@H]2O)[C@@H](CC=O)C[C@@H](C)[C@@H](O[C@@H]2CC[C@H](N(C)C)[C@@H](C)O2)/C=C/C=C/C[C@@H](C)OC(=O)C[C@H]1O`: the Potency entry in experiment [1] and in experiment [2] was “inactive” throughout.
